High-throughput results: PubChem BioAssay, National Center for Advancing Translational Sciences (NCATS)
FEN1 inh = blocks human flap endonuclease 1. P39748. Recombinant FEN1 flap cleavage, fluorescence, 15 min. Potency, µM (series often up to 114 µM), most hits filed as inhibitors. 0.35% of 390,000 active. AID 588795; note: nearly all actives have a fitted effect of over 65% in size
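FEN1 at 10 nM, compound pretreatment for 15 min (room temperature), 50 nM final substrate to initiate; endpoint reads at 0 and 15 min; DMSO-only plates used as vehicle background.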
WRN inhibitor = WRN helicase (human) inhibition; Q14191; WRN helicase unwinding, fluorescent forked duplex, kinetic; Potency, µM (highest dose often 114 µM), actives largely listed as inhibitors; 0.46% of 360,000 active; AID 651768; note: nearly all actives have a fitted effect of over 55% in size
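Screening of the MLSMR collection measured strand separation of a quenched forked DNA duplex (100 nM) by 20 nM WRN with 2 mM ATP, all final. Compounds were preincubated with enzyme 15 min at room temperature.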
POLB inh = inhibitors of human DNA polymerase beta; Pol beta primer extension/strand displacement, fluorescence kinetic; P06746; 1.3% of 340,000 active; Potency, µM (series often up to 114 µM), actives largely listed as inhibitors
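Pol beta (10 nM) and compounds were preincubated 15 min at room temperature, then 50 nM substrate (final) started primer extension/strand displacement. Reads were taken at 0 and 10 min; concentration-response data were fitted to a four-parameter Hill equation.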
POLK inh = blocks human DNA polymerase kappa activity | Q9UBT6 | purified Pol kappa, fluorescent DNA synthesis assay, 10 min | Potency, µM (highest dose often 107 µM), hits mostly inhibitors | 0.53% of 400,000 active
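10 nM Pol kappa was preincubated with compounds for 15 min at room temperature. Reaction started with 50 nM (final) substrate. Fluorescence read kinetically at 0 and 10 min.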
Pol eta inh = blocks human DNA polymerase eta activity; Q9Y253; recombinant Pol eta, fluorescent DNA replication assay; Potency, µM (highest dose often 114 µM), usual class: inhibitors; 1.2% of 390,000 active
Target sequence (Q9Y253 whole entry, looked up): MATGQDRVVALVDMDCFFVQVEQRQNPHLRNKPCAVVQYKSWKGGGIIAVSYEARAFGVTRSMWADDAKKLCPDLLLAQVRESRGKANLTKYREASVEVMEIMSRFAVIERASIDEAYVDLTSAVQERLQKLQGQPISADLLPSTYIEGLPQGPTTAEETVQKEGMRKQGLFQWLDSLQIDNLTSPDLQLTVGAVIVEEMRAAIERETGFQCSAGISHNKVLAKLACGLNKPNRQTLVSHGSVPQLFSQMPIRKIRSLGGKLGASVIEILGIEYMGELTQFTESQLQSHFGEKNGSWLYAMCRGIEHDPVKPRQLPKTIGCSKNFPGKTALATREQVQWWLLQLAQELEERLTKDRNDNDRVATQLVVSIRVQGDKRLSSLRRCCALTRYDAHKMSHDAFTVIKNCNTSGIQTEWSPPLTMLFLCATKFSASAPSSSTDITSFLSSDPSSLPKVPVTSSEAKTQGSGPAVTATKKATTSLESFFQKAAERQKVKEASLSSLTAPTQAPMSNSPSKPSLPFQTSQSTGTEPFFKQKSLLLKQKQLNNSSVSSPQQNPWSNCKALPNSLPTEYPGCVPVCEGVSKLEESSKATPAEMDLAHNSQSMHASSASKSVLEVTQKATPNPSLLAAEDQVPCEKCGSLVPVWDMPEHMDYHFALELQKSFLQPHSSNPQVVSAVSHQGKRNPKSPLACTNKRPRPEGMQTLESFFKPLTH
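Pol eta at 10 nM preincubated with compounds 15 min at room temperature; reaction started with fluorescent substrate (50 nM final) and read kinetically at 0 and 10 min.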
Pol iota inh = inhibitors of human DNA polymerase iota; Q9UNA4; Pol iota fluorescent replication assay, 10 min; Potency, µM (highest dose often 115 µM), hits mostly inhibitors; 1% of 390,000 active; AID 588590
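Pol iota at 10 nM preincubated 15 min with compounds at room temperature; reaction started with fluorescent substrate, 50 nM final. Fluorescence read kinetically at 0 and 10 min; buffer-only wells as negative control.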
Each line names hits and unclear results; the compound was inactive in the other large screens; ! = not active in a repeat. The list is not random: actives were taken first. Their share in the collection is about 2.4%. Calls come from the whole dose curve; as a rule, active = well fitted curve in the direction sought with a large enough effect; inconclusive = small, poorly fitted or top-dose-only effect, or another doubt; inactive = no such curve, though single readings can be large; an effect the other way counts as inactive or inconclusive.

COc1cc(-c2noc(-c3ccc(NCc4cccnc4)c([N+](=O)[O-])c3)n2)cc(OC)c1OC	POLB inh 45µM (no result: WRN inhibitor)
O=S1(=O)CCO[C@H]2CCCC[C@@H]2N1Cc1ccccc1Br	none (no result: WRN inhibitor, POLB inh, Pol eta inh)
CCOc1cc(/C=C2\SC(=S)N(NS(=O)(=O)c3ccccc3)C2=O)ccc1O	WRN inhibitor 56µM, Pol iota inh inconclusive
c1cc(CN2CCCNCCNCCCNCC2)ccc1CN1CCCNCCNCCCNCC1	none (no result: FEN1 inh, WRN inhibitor, POLB inh, Pol eta inh, Pol iota inh)
O=C(NC1CCCC1)c1ccc2c(c1)N(Cc1ccc(F)cc1)C(=O)c1ccccc1S2	none (no result: WRN inhibitor)
O=C(NCCN1CCN(c2ccccc2)CC1)C1(S(=O)(=O)c2ccc(Cl)cc2)CC1	none
Cc1cccc(OCC(=O)Nc2nnc(-c3ccco3)s2)c1	POLB inh inconclusive
[O-][n+]1ccccc1SSc1cccc[n+]1[O-]	none (no result: FEN1 inh, WRN inhibitor, POLB inh, Pol eta inh, Pol iota inh)
Cc1[nH]nc2c1C(c1ccc(-c3ccccc3C#N)o1)C(C#N)=C(N)O2 (configuration not stated)	POLB inh 56.2µM
NC(=O)c1ccc([N+](=O)[O-])cc1SCc1ccccc1	POLB inh 39.8µM, POLK inh inconclusive, Pol eta inh inconclusive, Pol iota inh inconclusive
O=C(CSc1nc2ccsc2c(=O)n1CC1CCC(C(=O)O)CC1)c1ccc(F)cc1 (configuration not stated)	Pol eta inh inconclusive
O=C(CCCC[C@@H]1SC[C@H]2NC(=O)N[C@H]12)Nc1ccc(C(=O)O)cc1	none (no result: FEN1 inh, WRN inhibitor, POLB inh, Pol eta inh, Pol iota inh)
O=C(O)COc1cccc2c1CCC=C2CCO/N=C(\c1ccccc1)c1cccnc1	none (no result: FEN1 inh, WRN inhibitor, POLB inh, Pol eta inh, Pol iota inh)
CCc1ccc(OC(=O)/C=C/c2ccco2)cc1	POLB inh 35.5µM, POLK inh inconclusive, Pol iota inh inconclusive
COCCN(Cc1cc2cc(C)ccc2n2nnnc12)C(=S)Nc1cccc(C)c1	none
COc1cc2nc(NC3CCN(C)CC3)nc(NC3CCN(C)CC3)c2cc1OC	FEN1 inh 44.7µM (no result: WRN inhibitor, POLB inh, Pol eta inh)
COc1cc(OC)c(/C=C/c2nccc3ccccc23)c(OC)c1	FEN1 inh 3.98µM, POLK inh inconclusive, Pol iota inh inconclusive (no result: WRN inhibitor, POLB inh, Pol eta inh)
C=CCn1c(SC(F)F)nc2scc(-c3ccco3)c2c1=O	none
CCOC(=O)c1c(C)nc(C)c(C(=O)OCC)c1-c1ccc(OC)cc1	POLB inh 0.159µM!
COc1ccc(C2=C(C)C(N3CCN(C(=O)c4ccco4)CC3)=NS2(=O)=O)cc1	POLB inh 50µM, Pol iota inh inconclusive
CC(C)CC(=O)Nc1ccc(-c2nnn(CC(=O)NCc3ccco3)n2)cc1	POLB inh inconclusive, Pol iota inh 79µM
O=C(O)c1ccccc1-n1cnnn1	none
COc1cc2nc(NC3CCN(Cc4ccccc4)CC3)nc(N3CCCN(C)CC3)c2cc1OC	FEN1 inh inconclusive (no result: WRN inhibitor, POLB inh, Pol eta inh)
CC(C)C(=O)Nc1cc2c3c(c1)CCC(=O)N3CCC2	POLK inh inconclusive, Pol iota inh 35µM
NS(=O)(=O)c1ccc(CNS(=O)(=O)c2cc(C(=O)O)ccc2Cl)cc1	POLB inh inconclusive, Pol eta inh 20µM, Pol iota inh inconclusive
Cn1cnc(S(=O)(=O)N2CCCC(C(=O)NCc3ccccc3)C2)c1 (configuration not stated)	none (no result: WRN inhibitor)
CCN(CC)S(=O)(=O)c1cccc(NC(=O)COC(=O)/C=C/c2ccco2)c1	none
CNC(=O)C1(C(F)(F)F)C/C(=C\Cc2ccccc2)CCCO1 (configuration not stated)	Pol iota inh inconclusive (no result: WRN inhibitor, POLB inh, Pol eta inh)
Cc1ccc(-c2cc(C(=O)Oc3ccccc3)c3cccc(C)c3n2)cc1	POLB inh inconclusive, Pol eta inh 50.1µM, Pol iota inh inconclusive (no result: WRN inhibitor)
Cc1ccc(C=C2C=C(c3ccccc3)OC2=O)cc1	none (no result: FEN1 inh, POLB inh, POLK inh, Pol iota inh)
CC(C)c1nnc(NC(=O)c2nc(S(=O)(=O)Cc3ccccc3F)ncc2Cl)s1	Pol iota inh inconclusive
O=C(O)c1cc(N=Nc2ccc(O)c(C(=O)O)c2)ccc1O	none (no result: FEN1 inh, WRN inhibitor, POLB inh, Pol eta inh, Pol iota inh)
O=C1NNC(c2ccccc2)=N/C1=C\c1ccccc1	Pol iota inh inconclusive
CCN1CCN(Cc2ccc(NC(=O)c3ccc(C)c(/C=C/c4cnc(Nc5cc(N6CCNCC6)nc(C)n5)cn4)c3)cc2C(F)(F)F)CC1	FEN1 inh 13µM, WRN inhibitor 20µM!, Pol eta inh 79µM, Pol iota inh inconclusive
O=C(Nc1ccc2oc(-c3ccncc3)nc2c1)c1cccs1	FEN1 inh inconclusive, POLB inh 22µM, Pol eta inh inconclusive
O=C(CN1C(=O)COc2ccc(S(=O)(=O)NC3CCCC3)cc21)NCc1ccc(Cl)cc1	none (no result: WRN inhibitor)
COC(=O)\C(C(C)=O)=C(/C=C/C=C/N(C)C)N(C)C	POLB inh 22µM, POLK inh inconclusive, Pol eta inh 14µM, Pol iota inh inconclusive
O=C(C#Cc1ccccc1)c1ccccc1	WRN inhibitor 45µM (no result: FEN1 inh, POLB inh, POLK inh, Pol iota inh)
O=C(O)c1ccc(CSc2nc(-c3ccc(Cl)cc3)cc(C(F)(F)F)n2)cc1	POLB inh 89.1µM, Pol iota inh inconclusive
Cc1ccc(CNC(=O)CCCN2C(=O)CCn3nc(-c4cn(C)c5ccccc45)cc32)cc1	none (no result: WRN inhibitor)
CN(C)c1nc(=NCc2cccs2)ss1	WRN inhibitor 22µM (no result: POLB inh)
O=C(Nc1ccc(-c2nc3ccccc3o2)c(O)c1)c1cc(-n2cnnc2)ccc1Cl	FEN1 inh inconclusive, POLB inh 35.5µM, Pol iota inh inconclusive
CC(C)NC(=O)C(=O)Nc1cc2c3c(c1)CCC(=O)N3CCC2	none
CCCCC(=O)N1C/C=C\C(c2ccc(OC)cc2)N(Cc2ccc(F)cc2)C(=O)C1Cc1ccccc1 (configuration not stated)	none (no result: WRN inhibitor, POLB inh, Pol eta inh)
O=C(OC1CCOC1=O)c1ccc(Cl)c(S(=O)(=O)N2CCOCC2)c1 (configuration not stated)	POLK inh inconclusive, Pol eta inh 40µM, Pol iota inh 71µM (no result: POLB inh)
CSc1nsc(/C=C/Nc2ccc(O)cc2C)c1C#N	FEN1 inh inconclusive, WRN inhibitor inconclusive, Pol iota inh 25µM
COc1ccc2cc3cc(C(=O)NC4CC4)sc3nc2c1	POLB inh 79µM
CCCN1CCC(=O)N(C(CSc2ccc(OC)cc2)c2ccccc2)CC1 (configuration not stated)	none (no result: WRN inhibitor, POLB inh, Pol eta inh)
CCCCn1c(N)c(N(CC(C)C)C(=O)c2oc3ccc(Br)cc3c2C)c(=O)[nH]c1=O	Pol eta inh 79µM, Pol iota inh inconclusive (no result: POLB inh)
